Laboratory results from PubChem BioAssay (NCATS).
Inconclusive results are not listed. Values without a mark were called inactive. Calls of active or inactive are those of the source. Calls come from the whole dose curve; as a rule, active = well fitted curve in the direction sought with a large enough effect; inconclusive = small, poorly fitted or top-dose-only effect, or another doubt; inactive = no such curve, though single readings can be large; an effect the other way counts as inactive or inconclusive.

Assay: qHTS assay to identify small molecule inhibitors of chordoma cells - UCH-1 (AID 1259355); note: % is set by controls: 0 for no effect and ±100 for the full control effect; nearly all actives have a fitted effect of over 55% in size
Conditions: UCH-1 chordoma viability, CellTiter-Glo, 48 h, combination, with auranofin plus four topoisomerase inhibitors; series mostly up to 46.1 µM; activity, negative = inhibition: at the top concentration
Method in brief: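 Seed 800 cells per well; incubate overnight at 37 C, 5% CO2. Add test compounds (15 concentrations), then the auranofin–topoisomerase-agent combination. Incubate 48hr, add CellTiter-Glo, wait 30min, read luminescence.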

SMILES	activity, negative = inhibition	Potency
CC(=O)CCCCn1c(=O)c2c(ncn2C)n(C)c1=O	-20.4% [at 20.6 µM]	
O=C1NC(=O)C(c2ccccc2)(c2ccccc2)N1	-31.8%	
Cc1cnc(C(=O)O)c[n+]1[O-]		inactive
COc1ccccc1N1CCN(CCCNc2cc(=O)n(C)c(=O)n2C)CC1		inactive
NCCS	-5.73%	
CCN(CC)C(=O)c1ccc(O)c(OC)c1		inactive

Assay: Identifying Small Molecule Inhibitors of Pancreatic Cancer Stem Cells (A2780, Spheroid) (AID 1259357);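 note: compound exposure lasted 48 h before the ATP luminescence read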; note: potency is the fitted concentration of half-maximal effect;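 for viability (percent of control): 100% = DMSO treated cells and 0% = wells without cells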
Conditions: Potency: A2780 spheroid viability; series mostly up to 46.1 µM; viability (percent of control): at the top concentration
Method in brief: (§1)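 Monolayer and spheroid cultures are compared. Spheroids form over 14 days in stem cell medium on hydrogel-coated low-attachment plates, then are exposed to compound for 48 h before CellTiter-Glo luminescence.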

SMILES	viability (percent of control) [%]	Potency
CC(C)(C)c1cc(C(=O)O)c(NC(=O)Nc2ccc3[nH]ncc3c2)s1	84.4	
CCOC(CN1C(=O)[C@](CC(=O)Nc2ccc(C)cc2)(NC(=O)Nc2ccc(C)cc2)c2ccccc21)OCC		0.0059 µM (active)
CCOc1ccc(Nc2nc(-c3c(C)nc4ccccn34)cs2)cc1		0.296 µM (active)
CN1CCN(CCOc2cc(OC3CCOCC3)c3c(Nc4c(Cl)ccc5c4OCO5)ncnc3c2)CC1	101	

Assay: Identifying Small Molecule Inhibitors of Pancreatic Cancer Stem Cells (SN12C, Adherent) (AID 1259358);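 note: cell survival measured after 48 h of compound exposure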; note: potency is the fitted concentration of half-maximal effect
Conditions: viability/growth inhibition; series mostly up to 46.1 µM; viability (percent of control): at the top concentration
Method in brief: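 Adherent (2D) versus sphere (3D) formats; spheres generated 14 d in SCM beforehand. Compound transferred by pin tool after 4 h, 48 h incubation, CellTiter-Glo endpoint.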

SMILES	Potency	viability (percent of control) [%]
c1ccc2c(-c3cnn4cc(-c5ccc(N6CCNCC6)cc5)cnc34)ccnc2c1	26.4 µM (active)	
O=C(O)c1ccc(-c2cc3cccnc3c(-c3ccc4nonc4c3)n2)cc1		102
CC(C)(C)c1cc(C(=O)O)c(NC(=O)Nc2ccc3[nH]ncc3c2)s1		108
CCOC(CN1C(=O)[C@](CC(=O)Nc2ccc(C)cc2)(NC(=O)Nc2ccc(C)cc2)c2ccccc21)OCC	23.5 µM (active)	
CO[C@@H](C(=O)N1Cc2[nH]nc(NC(=O)c3ccc(N4CCN(C)CC4)cc3)c2C1)c1ccccc1	0.743 µM (active)	
O=C(O)CCC1CCC(c2cc(F)ccc2F)(S(=O)(=O)c2ccc(Cl)cc2)CC1 (centres undefined)		110
Clc1ccc(-c2nc3sccn3c2C=NOCc2ccc(Cl)c(Cl)c2)cc1		105
CN1CCN(CCOc2cc(OC3CCOCC3)c3c(Nc4c(Cl)ccc5c4OCO5)ncnc3c2)CC1	1.87 µM (active)	

Assay: Identifying Small Molecule Inhibitors of Pancreatic Cancer Stem Cells (SN12C, Spheroid) (AID 1259360); note: potency is the fitted concentration of half-maximal effect;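 for viability (% of control): 100% = DMSO-treated cells and 0% = wells without cells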
Conditions: Potency: SN12C spheroid viability; series mostly up to 46.1 µM; viability (% of control): at the top concentration
Method in brief: as §1

SMILES	viability (% of control) [%]	Potency
O=C(O)c1ccc(-c2cc3cccnc3c(-c3ccc4nonc4c3)n2)cc1	102	
CC(C)(C)c1cc(C(=O)O)c(NC(=O)Nc2ccc3[nH]ncc3c2)s1	103	
CCOC(CN1C(=O)[C@](CC(=O)Nc2ccc(C)cc2)(NC(=O)Nc2ccc(C)cc2)c2ccccc21)OCC		18.7 µM (active)
CO[C@@H](C(=O)N1Cc2[nH]nc(NC(=O)c3ccc(N4CCN(C)CC4)cc3)c2C1)c1ccccc1	95.8	
Clc1ccc(-c2nc3sccn3c2C=NOCc2ccc(Cl)c(Cl)c2)cc1	96.1	
CN1CCN(CCOc2cc(OC3CCOCC3)c3c(Nc4c(Cl)ccc5c4OCO5)ncnc3c2)CC1		18.7 µM (active)
